NPC1 promoter act = activators of NPC1 promoter; Potency, µM (doses to about 9.22 µM), usual class: activators; 320,000 tested, 2.4% active; AID 485313; Huh7 NPC1 promoter luciferase reporter, 24 h; note: nearly all actives have a fitted effect of over 60% in size
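In 1536-well qHTS, Huh7 cells harboring an NPC1 promoter–luciferase construct received compound for 24 h; activation was quantified by luminescence following luciferase reagent addition.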
ELG1 genotoxic = inducers of genotoxicity in HEK293T ELG1-luciferase cells. Potency, µM (doses to about 46 µM), usual class: activators. HEK293T ELG1-luciferase reporter, luminescence, 16 h. 330,000 tested, 1.3% active; note: nearly all actives have a fitted effect of over 60% in size
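Quantitative HTS format in 1536-well plates. HEK293T ELG1-luciferase reporter cells receive test compound and are incubated 16 hr at 37 °C, 5% CO2; ONE-Glo added, 30 min room temperature, then luminescence read.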
SMN2 splice enh = SMN2 splice variant enhancement; HEK293 SMN2-luciferase splicing reporter, luminescence, 30-36 h; Potency, µM (series often up to 46.1 µM), hits mostly activators; 210,000 tested, 2.8% active; AID 1458; note: nearly all actives have a fitted effect of over 55% in size
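HEK293 cells carry an SMN2 […]–luciferase reporter in which exon 7 inclusion puts luciferase in frame. Cells were plated 10-12 h before compound addition, then incubated 30-36 h at 37C. ONE-Glo luminescence was read; sodium butyrate at 4.5 mM final served as control.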
FLuc counter = inhibits or activates purified firefly luciferase, miR-21 counter-screen | P08659 | purified FLuc, Km substrates, luminescence inhibition | Potency, µM (highest dose often 57.5 µM), most hits filed as inhibitors | 360,000 tested, 6.9% active; note: nearly all actives have a fitted effect of over 55% in size
Target sequence (P08659 whole entry, looked up): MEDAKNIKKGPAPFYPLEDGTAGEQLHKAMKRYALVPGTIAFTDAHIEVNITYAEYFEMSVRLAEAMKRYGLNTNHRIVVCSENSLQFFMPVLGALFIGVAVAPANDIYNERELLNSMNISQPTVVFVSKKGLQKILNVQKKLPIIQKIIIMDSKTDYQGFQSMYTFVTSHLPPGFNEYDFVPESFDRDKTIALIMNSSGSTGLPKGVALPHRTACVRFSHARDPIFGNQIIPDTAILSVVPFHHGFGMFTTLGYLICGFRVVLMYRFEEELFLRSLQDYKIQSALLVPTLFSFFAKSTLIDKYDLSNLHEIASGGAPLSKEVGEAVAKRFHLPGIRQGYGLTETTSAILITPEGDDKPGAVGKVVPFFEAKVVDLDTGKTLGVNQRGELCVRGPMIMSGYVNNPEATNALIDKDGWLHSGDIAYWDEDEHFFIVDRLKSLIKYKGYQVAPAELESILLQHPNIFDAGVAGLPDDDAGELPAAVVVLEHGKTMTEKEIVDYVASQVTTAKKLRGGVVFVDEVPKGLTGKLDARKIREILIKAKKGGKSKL
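Purified P. pyralis luciferase (10nM final) with 10uM D-luciferin and 10uM ATP (Km levels) in 50mM Tris acetate pH 7.5, 10mM Mg acetate, 0.01% Tween-20, 0.05% BSA; qHTS 6-point titration, ~60 µM downward; luminescence read.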
ELG1 repair inh = blocks ELG1-dependent DNA repair in HEK293T cells | HEK293T ELG1-luciferase reporter, luminescence, 16 h; DNA damage induced by 5-fluorouridine | Potency, µM (highest dose often 46.1 µM), hits mostly inhibitors | 330,000 tested, 2.3% active | AID 504467; note: nearly all actives have a fitted effect of over 55% in size
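Cells (2,000 per well) received 5-fluorouridine plus test compound or DMSO and were incubated 16 hr at 37 °C, 5% CO2. Luciferase activity was read by luminescence 30 min after ONE-Glo addition; signal suppression marked inhibition of damage-induced ELG1 function.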
Rab9 prom act = Rab9 promoter activation | Huh7 Rab9 promoter-luciferase reporter, luminescence, 24 h | Potency, µM (top dose mostly 9.22 µM), hits mostly activators | 320,000 tested, 2.8% active | AID 485297; note: nearly all actives have a fitted effect of over 60% in size
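Rab9 promoter-driven luciferase in stably transfected Huh7 cells; 1500 cells/well rested 2 h, exposed to compound in DMSO for 24 h at 37 °C, 5% CO2. Luminescence read 10 min after adding luciferase reagent at ambient temperature.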
Numbers stand for hits; i = inactive; ? = inconclusive; nt = no result given; [ ] = dose if it differs, or a comment. Rows were chosen to be rich in hits. Some 9.4% of all compounds tested hit in one or more screens of this group. Calls come from the whole dose curve; as a rule, active = well fitted curve in the direction sought with a large enough effect; inconclusive = small, poorly fitted or top-dose-only effect, or another doubt; inactive = no such curve, though single readings can be large; an effect the other way counts as inactive or inconclusive.

SMILES	NPC1 promoter act	ELG1 genotoxic	SMN2 splice enh	FLuc counter	ELG1 repair inh	Rab9 prom act
CSC1=N/C(=C\c2ccc(C)cc2)C(=O)S1	i	i	i	?	i	i
COc1ccc(/C=C/C(=O)NC(=S)NNC(=O)Cc2cccs2)cc1	i	?	13µM	i	?	i
CN(c1ccccc1)S(=O)(=O)c1cccc(NC(=O)COc2ccccc2)c1	i	i	nt	nt	?	i
Cn1c(-c2ccc(Br)o2)nc2cc(Br)ccc21	1.4µM	?	14µM	1.9µM	?	1.1µM
Cn1c(/N=C/c2ccccc2[N+](=O)[O-])nc2ccccc21	i	i	nt	1.7µM	i	i
O=C(Nc1ccc2nn(-c3ccccc3)nc2c1)c1ccco1	2.8µM	?	4µM	?	?	3.5µM
COCCN1Cc2cccc(C(=O)Nc3ccc(C)c(C)c3)c2C1=O	i	i	i	7.6µM	i	i
COc1ccc(/C=N/n2cnnc2SCCO)cc1OC	i	i	i	?	?	i
Cc1cc(C(=O)CSc2ncccn2)c(C)n1Cc1ccco1	1µM	?	3.5µM	3µM	?	0.56µM
CC(C)C(=O)Nc1nnc(NC(=S)Nc2ccccc2)s1	?	?	i	21µM	?	4.5µM
Cc1ccc(CNC(=O)CCC(=O)N2CC3CCCN3c3ccccc32)cc1 (stereo not given)	nt	nt	nt	i	nt	nt
COc1ccc(-c2cc(C(=O)OC3CCOC3=O)c3ccccc3n2)cc1 (stereo not given)	i	i	i	7.6µM	?	i
O=C(COc1ccc(Br)cc1CO)Nc1ccc(S(=O)(=O)N2CCCCC2)cc1	i	i	nt	i	18.3µM	i
Cc1c(C)c2ccc(OCC(=O)Nc3cccnc3)cc2oc1=O	i	?	nt	?	?	i
Cn1cc([N+](=O)[O-])c(C(=O)Nc2nc(-c3ccc(Cl)cc3)cs2)n1	i	i	i	i	2.06µM	i
COc1ccc(NC(=O)c2ccc3snnc3c2)cc1OC	nt	nt	i	i	nt	nt
O=c1[nH]c(CN2CCN(c3ccccc3O)CC2)nc2scc(-c3ccccc3Cl)c12	i	i	nt	i	21µM	i
Cc1ccc(/C=C(\C#N)C(=O)Nc2ccc(Br)cc2)o1	nt	nt	3.2µM	i	nt	nt
COc1ccc(CNC(=O)C(=O)Nc2c3c(nn2-c2ccccc2)CSC3)cc1	nt	nt	nt	i	nt	nt
Cc1[nH]c2ccccc2c1/C=N/Nc1ccccc1[N+](=O)[O-]	i	i	i	17µM	?	?
Cc1ccc(C(=O)Nc2nc(=O)[nH]s2)cc1	i	i	i	24µM	i	i
CN1CCSc2ccc(C(=O)Nc3ccc(Cl)cc3)cc21	2.8µM	?	nt	?	?	3.5µM
CC1Cc2cc(-c3csc(N)n3)ccc2O1 (stereo not given)	?	?	nt	9.53µM	?	1.26µM
CCN(CC)S(=O)(=O)c1ccc(/C=C/C(=O)Nc2cccc(F)c2)cc1	i	i	i	?	13µM	i
COc1ccc(OC)c2sc(NC(=O)c3ccc(Br)s3)nc12	i	i	i	i	i	i
SMILES	NPC1 promoter act	ELG1 genotoxic	SMN2 splice enh	FLuc counter	ELG1 repair inh	Rab9 prom act
O=C(Nc1ccc(Cl)c(C(F)(F)F)c1)C(Cc1ccccc1)NS(=O)(=O)c1cccc2nsnc12 (stereo not given)	nt	nt	i	i	nt	nt
COc1ccc(CCNC(=O)C(C)n2nc(C)c3sc4ccccc4c3c2=O)c(OC)c1 (stereo not given)	nt	nt	nt	9.5µM	nt	nt
COc1ccc(Cl)cc1NC(=O)Nc1cnccn1	i	i	nt	i	i	i
COc1cccc(/C=N/NC(=O)c2cnccn2)c1	i	i	i	12µM	?	i
Cc1cc(C(F)F)n2nc(C(=O)Nc3sc4c(c3C#N)CCC(C)C4)nc2n1 (stereo not given)	i	i	i	?	i	i
O=C(Nc1nccs1)c1ccc(NC(=O)c2ccco2)cc1	4µM	?	?	17µM	?	2.8µM
Cc1cc(C(=O)N/N=C/c2cccc([N+](=O)[O-])c2)c(C)o1	i	i	i	?	i	i
O=C(O)C(Cl)(c1ccccc1)c1ccccc1	nt	nt	i[9.22 µM]	nt	nt	nt
CC(=O)c1ccc(-c2cccc(-c3nc4ccccn4c3NC3CCCCC3)c2)cc1	i	i	nt	i	3.55µM	i
O=C(/C=C/c1ccccc1Cl)NCc1ccco1	?	i	i	24µM	?	i
O=C(Nc1ccc([N+](=O)[O-])cc1)Nc1cnccn1	i	i	nt	i	i	i
Cc1ccc(C(C(=O)NCc2ccccc2)N(Cc2ccco2)C(=O)c2snc(C(N)=O)c2N)o1 (stereo not given)	i	i	nt	i	?	i
CS(=O)(=O)N1CCN(C(=O)c2cc(-c3cccnc3)nc3ccc(Cl)cc23)CC1	i	i	i	i	?	i
O=C(Nc1ccc(-n2cccn2)cc1)C1CCCCN1Cc1cccc2c1OCO2 (stereo not given)	i	i[9.26 µM]	nt	i	8.2µM	i
Cc1cc(NC(=O)NCc2ccccc2)c(=O)n(Cc2ccc(F)cc2)c1	i	i	nt	1.7µM	i	i
CCCc1nc2oc3ccccc3c(=O)c2c(=O)n1-c1ccc(C)cc1	i	?	nt	i	?	?
CCc1ccc(Sc2cc(C(=O)O)c3ccccc3n2)cc1	nt	nt	nt	15.1µM	nt	nt
Cc1ncc(CO)c(CNc2ccc(-c3nc4ccccc4[nH]3)cc2)c1O	1µM	?	nt	3.38µM	?	1.58µM
CCCCCCCCCCCCCCC[C@@H](O)[C@H](CO)NC(C)=O	nt	nt	i	nt	nt	nt
CN(C)/C=C/C(=O)c1ccncc1	i	i	i	i	i	i
COc1cc(/C=N/NC(=O)c2cccc([N+](=O)[O-])c2)ccc1O	i	i	i	i	i	i
COC(=O)c1ccc(NC(=O)C2CCN(S(=O)(=O)c3ccc4c(c3)CCCN4C(C)=O)CC2)cc1	nt	nt	nt	i	nt	nt
CCn1c(SCC(=O)Nc2ccccc2)nc2nc3c(cc2c1=O)COC(C)(C)C3	i	i	nt	i	10.3µM	i
Cc1nc2nc(-c3ccco3)nn2c(C)c1Cl	i	i	35µM	i	?	i
COc1cc(-c2nnc3n(CCc4ccccc4)c(=O)c4ccccc4n23)cc(OC)c1OC	i	i	i	i	20.6µM	i
SMILES	NPC1 promoter act	ELG1 genotoxic	SMN2 splice enh	FLuc counter	ELG1 repair inh	Rab9 prom act
O=C(N/N=C/c1c[nH]c2ccccc12)c1ccc([N+](=O)[O-])cc1Cl	i	i	nt	?	i	i
O=C(CCc1cn(Cc2ccccc2F)c2ccccc12)NCc1ccc(Cl)cc1	nt	nt	nt	i	nt	nt
CNS(=O)(=O)c1ccc2nc(NC(=O)c3ccc(N4C(=O)CCC4=O)cc3)sc2c1	i	i	i	?	i	i
CC1CCc2sc(C(=O)NCc3ccccn3)cc2C1 (stereo not given)	i	18µM	nt	19µM	?	?
CCCOC(=O)c1ccc(-c2c(C)noc2-c2ccc(OC)cc2O)o1	i	i	i	i	20.6µM	i
CC(=O)c1cccc(NC(=O)c2ccc3c(=O)n4c(nc3c2)CCCCC4)c1	i	i	i	15µM	i	i
Cc1cc(NC(=O)CCN2C(=O)/C(=C/c3ccccc3Cl)SC2=S)no1	i	i	i	i	i	i
Cc1cccc(N2CCN(C(=O)CN3C(=O)COc4ccc(S(=O)(=O)N5CCCC5)cc43)CC2C)c1 (stereo not given)	nt	nt	i	i	nt	nt
O=C(NCc1ccccc1)c1ccc(-c2ccccc2C(F)(F)F)o1	i	i	i	?	?	i
Cc1ccc(NC(=O)Nc2cccc([N+](=O)[O-])c2)cc1F	?	i	nt	10.7µM	?	i
